Laboratory results reported in the supplement of paper PMC9844399.
Counter-ions that a name gives are not always drawn. Values without a mark were called inactive.

These molecules were tested on HeLa (assay: MALAT1 nuclear FISH intensity, robust Z-score vs DMSO; higher = more nuclear MALAT1 lncRNA, active = -3 or less). Conditions: 10 µM; 6 h.
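Further: High-content confocal imaging of branched-DNA amplified FISH in 384-well plates, Hoechst-defined nuclei, score is well value minus plate DMSO median over DMSO robust SD, four wells per compound.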

Question: With `CCCCCCCCCCCCC/C=C/[C@@H](O)[C@H](CO)NC(=O)CCCCCCC` [C8 Ceramide] as the molecule, how does the “MALAT1 nuclear FISH intensity” value read?
Answer: Its value is 0.0724.

Question: How did the “MALAT1 nuclear FISH intensity” value turn out when `COc1c(C)c2c(c(O)c1C/C=C(\C)CCC(=O)OCCN1CCOCC1)C(=O)OC2` [Mycophenolate Mofetil] was run?
Answer: Its value is -1.31.

Question: How did the “MALAT1 nuclear FISH intensity” value turn out when `CCCCCCCC/C=C\C/C=C\C/C=C\CCCC(=O)O` [Mead acid (20:3 n-9)] was run?
Answer: Its value is 0.854.

Question: How did the “MALAT1 nuclear FISH intensity” value turn out when `Nc1nc(Cl)nc2c1ncn2[C@@H]1O[C@H](CO)[C@@H](O)[C@@H]1F` [Clofarabine] was run?
Answer: Its value is 0.00504.

Question: `C=C(CC)C(=O)c1ccc(OCC(=O)O)c(Cl)c1Cl` [Ethacrynic Acid] was tested. Which “MALAT1 nuclear FISH intensity” value did it give?
Answer: Its value is 0.0112.

Question: How did the “MALAT1 nuclear FISH intensity” value turn out when `Cc1cccc(Nc2ccccc2C(=O)O)c1C` [Mefenamic acid] was run?
Answer: The value was 0.922.

Question: `COc1cccc2c1C(=O)c1c(O)c3c(c(O)c1C2=O)C[C@@](O)(C(=O)CO)C[C@@H]3O[C@H]1C[C@H](N)[C@@H](O)[C@H](C)O1` was tested. Which “MALAT1 nuclear FISH intensity” value did it give?
Answer: The value was -1.13.

Question: `O=C(O)CNC(=O)C(CS)Cc1ccccc1` (stereo unspecified) [Thiorphan] was tested. Which “MALAT1 nuclear FISH intensity” value did it give?
Answer: Its value is 0.676.

Question: Which “MALAT1 nuclear FISH intensity” value does the source give for `N#Cc1c(O)c2c(-c3ccc(-c4ccccc4O)cc3)csc2[nH]c1=O` here?
Answer: Its value is -0.426.

Question: Which “MALAT1 nuclear FISH intensity” value does the source give for `CN(C)CCCOc1nn(Cc2ccccc2)c2ccccc12` [Benzydamine hydrochloride] here?
Answer: Its value is -0.28.

Question: How did the “MALAT1 nuclear FISH intensity” value turn out when `NC(=O)NO` [Hydroxyurea] was run?
Answer: The value was -0.0765.

Question: For `COc1ccc(Cl)cc1C(=O)NCCc1ccc(S(=O)(=O)NC(=O)NC2CCCCC2)cc1` [Glibenclamide], which “MALAT1 nuclear FISH intensity” value is on record?
Answer: The value was -1.55.

Question: With `C/C(=C\C(=O)OCCCCCCCCC(=O)O)C[C@@H]1OC[C@H](C[C@@H]2O[C@H]2[C@@H](C)[C@H](C)O)[C@@H](O)[C@H]1O` [Mupirocin] as the molecule, how does the “MALAT1 nuclear FISH intensity” value read?
Answer: Its value is -0.317.

Question: For `CCOC(=O)c1ccc(C#Cc2ccc3c(c2)C(C)(C)CCS3)nc1` [Tazarotene], which “MALAT1 nuclear FISH intensity” value is on record?
Answer: Its value is -0.936.

Question: How did the “MALAT1 nuclear FISH intensity” value turn out when `COC(=O)[C@@H]1CC2=CC(=O)CC[C@]2(C)[C@@]23O[C@@H]2C[C@@]2(C)[C@@H](CC[C@@]24CCC(=O)O4)[C@H]13` [Eplerenone] was run?
Answer: Its value is 1.14.

Question: Which “MALAT1 nuclear FISH intensity” value does the source give for `CN1C(CCl)Nc2cc(Cl)c(S(N)(=O)=O)cc2S1(=O)=O` (stereo unspecified) [Methyclothiazide] here?
Answer: Its value is 0.344.

Question: With `CC(C)[C@H](NC(=O)CNC(=O)OC(C)(C)C)C(=O)N[C@H](C=O)C(C)C` as the molecule, how does the “MALAT1 nuclear FISH intensity” value read?
Answer: Its value is -0.412.

Question: For `CC(C)NCC(O)COc1cccc2ccccc12` (stereo unspecified), which “MALAT1 nuclear FISH intensity” value is on record?
Answer: The value was -1.65.

Question: `CC[C@@H]1/C=C(\C)C[C@H](C)C[C@H](OC)[C@H]2O[C@@](O)(C(=O)C(=O)N3CCCC[C@H]3C(=O)O[C@H](/C(C)=C/[C@@H]3CC[C@H](Cl)[C@H](OC)C3)[C@H](C)[C@@H](O)CC1=O)[C@H](C)C[C@@H]2OC` [Pimecrolimus] was tested. Which “MALAT1 nuclear FISH intensity” value did it give?
Answer: The value was 1.33.

Question: How did the “MALAT1 nuclear FISH intensity” value turn out when `COCCc1ccc(OCC(O)CNC(C)C)cc1` (stereo unspecified) [Metoprolol Tartrate] was run?
Answer: The value was -0.751.

Question: How did the “MALAT1 nuclear FISH intensity” value turn out when `CCCc1cc(=O)[nH]c(=S)[nH]1` [Propylthiouracil] was run?
Answer: Its value is -0.217.

Question: Which “MALAT1 nuclear FISH intensity” value does the source give for `CC=CC1=C(C(=O)O)N2C(=O)[C@@H](NC(=O)[C@H](N)c3ccc(O)cc3)[C@H]2SC1` [Cefprozil] here?
Answer: The value was -1.07.

Question: How did the “MALAT1 nuclear FISH intensity” value turn out when `CO[C@H]1/C=C/O[C@@]2(C)Oc3c(C)c(O)c4c(O)c(cc(O)c4c3C2=O)NC(=O)/C(C)=C\C=C\[C@H](C)[C@H](O)[C@@H](C)[C@@H](O)[C@@H](C)[C@H](OC(C)=O)[C@@H]1C` [Rifamycin SV sodium salt] was run?
Answer: Its value is -0.605.

Question: Which “MALAT1 nuclear FISH intensity” value does the source give for `CCCCCC(O)C=CC1C2CC(CO2)C1CC=CCCCC(=O)O` (stereo unspecified) here?
Answer: Its value is -2.94.

Question: Which “MALAT1 nuclear FISH intensity” value does the source give for `Clc1ccc(COC(Cn2ccnc2)c2ccc(Cl)cc2Cl)cc1` (stereo unspecified) [Econazole nitrate] here?
Answer: The value was -1.3.

Question: How did the “MALAT1 nuclear FISH intensity” value turn out when `OC[C@H]1O[C@@H](n2cnc3c2N=CNC[C@H]3O)C[C@@H]1O` [Pentostatin] was run?
Answer: Its value is -0.805.

Question: With `OCc1cc(C(O)CNCCCCCCOCCCCc2ccccc2)ccc1O` (stereo unspecified) [Salmeterol] as the molecule, how does the “MALAT1 nuclear FISH intensity” value read?
Answer: The value was -0.00989.

Question: How did the “MALAT1 nuclear FISH intensity” value turn out when `CC(/C=C/c1cccc(Oc2ccc(F)cc2)c1)N(O)C(N)=O` (stereo unspecified) was run?
Answer: The value was -1.61.

Question: For `CCC(C)SSc1ncc[nH]1` (stereo unspecified), which “MALAT1 nuclear FISH intensity” value is on record?
Answer: The value was -0.901.

Question: `CCCCCCCCCCCCCCCC(=O)OCC(COP(=O)(O)O)OC(=O)CCCCCCCCCCCCCCC` (stereo unspecified) [Dipalmitoylphosphatidic acid] was tested. Which “MALAT1 nuclear FISH intensity” value did it give?
Answer: The value was -0.444.

Question: With `Nc1ccc(S(=O)(=O)c2ccc(N)cc2)cc1` [Dapsone] as the molecule, how does the “MALAT1 nuclear FISH intensity” value read?
Answer: The value was -0.937.
